Assay [1] is described as follows: qHTS assay to test for compound auto fluorescence at 535 nm (green) in HEK293 cells (AID 720680). In general terms: Quantitative high-throughput screening tests each substance at several concentrations.
Assay [2] in a line: qHTS assay to test for compound auto fluorescence at 460 nm (blue) in HEK293 cell free culture (AID 720681). In short, it runs like this: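 Blue fluorescence (Ex 405/Em 460 nm, triamterene-equivalent) was read immediately after pin transfer of compound or DMSO into medium (DMEM, 10% FBS) without cells.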
The nature of assay [3]: qHTS assay to test for compound auto fluorescence at 535 nm (green) in HEK293 cell free culture (AID 720682). In short, it runs like this:
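Green-label autofluorescence (485 nm excitation, 535 nm emission) measured on compound added to cell-free culture medium (DMEM, 10% FBS). Output is expressed relative to fluorescein.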

Assay [4] in a line: qHTS assay to test for compound auto fluorescence at 590 nm (red) in HEK293 cell free culture (AID 720683). In short, it runs like this:
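Red-channel autofluorescence of compounds in culture medium (DMEM, 10% FBS), no cells, measured at 540/590 nm. Rose Bengal sodium is the reference fluorophore for equivalence.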

Assay [5] in a line: qHTS assay to test for compound auto fluorescence at 590 nm (red) in HepG2 cell free culture (AID 720684). The procedure, abridged:
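Steps: dispense MEM/10% FBS medium, no cells; pin compound or DMSO vehicle; read red channel, Ex/Em 540/590 nm. Output given as Rose Bengal sodium equivalents.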

Assay [6] can be described thus: qHTS assay to test for compound auto fluorescence at 460 nm (blue) in HepG2 cell free culture (AID 720685). In short, it runs like this:
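Compound (23 nL) or DMSO pinned into cell-free MEM with 10% FBS; blue fluorescence read at 405/460 nm excitation/emission, expressed as auto-fluorescence equivalency to triamterene.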

Assay [7] can be described thus: qHTS assay to test for compound auto fluorescence at 535 nm (green) in HepG2 cell free culture (AID 720686).
Assay [8] in a line: qHTS assay to test for compound auto fluorescence at 460 nm (blue) in HepG2 cells (AID 720687). The procedure, abridged:
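Blue-channel autofluorescence (Ex/Em 405/460 nm, triamterene-equivalent) was measured after 1 hr compound exposure at 37 C, 5% CO2. Cells were HepG2, plated overnight at 37 C in MEM plus 10% FBS.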

For assay [9], the target named is Glucocorticoid receptor (Homo sapiens) (UniProt P04150). Put plainly: qHTS assay to identify small molecule agonists of the glucocorticoid receptor (GR) signaling pathway (AID 720691; active means well fitted activation curve with a large enough effect in the signal ratio in the repeat runs, not every such curve was filed as active; the % refers to the signal ratio; further: potency means the concentration at half of the fitted maximal effect). The procedure, abridged:
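GR-bla HeLa cells carrying a GRE-driven beta-lactamase reporter, exposed to compounds for 18 h at 37 C. Reporter activation read as fluorescence after 2 h with LiveBLAzer B/G FRET substrate at room temperature.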

The target is the same in assay [10]. Description: qHTS assay to identify small molecule antagonists of the glucocorticoid receptor (GR) signaling pathway (AID 720692; active means well fitted inhibition curve with a large enough effect in the signal ratio in the repeat runs, not every such curve was filed as active; the % refers to the signal ratio). In short, it runs like this:
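GR-bla HeLa cells carrying a GRE-driven beta-lactamase reporter received compound after 4 h plating, then dexamethasone (5 nM final). After 18 h at 37C, the FRET substrate was loaded for 2 h at room temperature and fluorescence read.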

Structures are written as SMILES. Values without a mark were called inactive. Records with an inconclusive call do not appear. Activity calls are given as the source filed them. Unless noted, the call rests on the fitted dose curve; in most records, active means well fitted curve in the direction sought with a large enough effect in the repeat runs; inconclusive means weak or mixed curves; inactive means flat fitted curve, though single readings scatter.
On the % scale 0 is the no-effect control and ±100 the full control effect.

Chain of Glucocorticoid receptor (Homo sapiens) (P04150 whole entry, looked up): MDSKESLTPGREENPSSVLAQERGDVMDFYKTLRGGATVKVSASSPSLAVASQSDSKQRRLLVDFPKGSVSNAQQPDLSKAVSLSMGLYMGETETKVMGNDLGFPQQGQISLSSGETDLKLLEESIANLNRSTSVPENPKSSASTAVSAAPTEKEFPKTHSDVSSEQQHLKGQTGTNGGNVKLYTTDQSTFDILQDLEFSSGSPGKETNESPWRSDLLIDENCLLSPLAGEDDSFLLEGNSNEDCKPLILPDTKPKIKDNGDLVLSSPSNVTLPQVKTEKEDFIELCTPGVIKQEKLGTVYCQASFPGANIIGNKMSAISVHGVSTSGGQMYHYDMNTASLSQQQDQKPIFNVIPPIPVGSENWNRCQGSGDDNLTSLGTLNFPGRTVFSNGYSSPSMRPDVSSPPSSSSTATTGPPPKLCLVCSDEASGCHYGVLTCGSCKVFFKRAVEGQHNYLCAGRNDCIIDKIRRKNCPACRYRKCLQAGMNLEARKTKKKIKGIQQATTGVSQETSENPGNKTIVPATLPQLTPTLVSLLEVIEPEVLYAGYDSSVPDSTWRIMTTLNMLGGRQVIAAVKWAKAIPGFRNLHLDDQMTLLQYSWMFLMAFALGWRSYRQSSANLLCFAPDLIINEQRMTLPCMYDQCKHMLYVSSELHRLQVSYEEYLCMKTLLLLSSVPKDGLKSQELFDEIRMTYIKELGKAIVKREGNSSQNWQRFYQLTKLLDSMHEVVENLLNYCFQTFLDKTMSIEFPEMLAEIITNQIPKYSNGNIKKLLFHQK

With `CC1(C)OC[C@@H](COC(=O)CCc2ccc(OC[C@@H](O)CNCCNC(=O)N3CCOCC3)cc2)O1`, the compound was classed as inactive in assay [1], in assay [2], in [3], in assay [4], in assay [5] and in assay [6]. Besides, the outcome in assay [7] and in [8] was inactive. Also, the Potency result in assay [9] and in assay [10] was “inactive” in each case.
`CCOC(=O)C1=NOC(c2ccccc2)(c2ccccc2)C1`: the result in assay [1], in assay [2], in [3], in assay [4], in assay [5] and in [6] was inactive. In addition, the outcome in [7] and in assay [8] was inactive. For the same compound, the Potency entry in assay [9] and in [10] was “inactive” throughout.
`CO[Si](C)(OC)c1ccccc1`: the compound was classed as inactive in assay [1], in assay [2], in assay [3], in [4], in assay [5] and in assay [6]. For the same compound, the compound was called inactive in [7] and in [8]. Further, the Potency result in [9] is “inactive”.
Take `CCCCCCCCCC[N+](C)(C)[O-]`: the compound was called inactive in [1], in assay [2], in assay [3], in assay [4], in assay [5] and in assay [6]. Also, the compound was classed as inactive in assay [7] and in [8]. Besides, in [9], the Potency entry is “inactive”.
In the case of `Nc1ccn([C@@H]2O[C@H](CO)[C@@H](O)C2O)c(=O)n1` (some centres undefined), the outcome in assay [1], in [2], in assay [3], in assay [4], in [5] and in assay [6] was inactive. Also, the compound was called inactive in assay [7] and in assay [8]. For the same compound, the Potency result in assay [9] was “inactive”.
Turning to `C[N+]1(C)CCCC(OC(=O)C(O)(c2ccccc2)c2ccccc2)C1` (centres undefined), in assay [1], the fluorescence, % of fluorescein was -0.129% [at 18.6 µM]. Also, the fluorescence, % of fluorescent control in assay [2] was 0.158% [at 18.6 µM]; in assay [4] it was 0.023% [at 18.6 µM]; in assay [6] it was -0.0313% [at 18.6 µM]; in [8], -0.102% [at 18.6 µM]. In assay [3], the activity change was -0.0354% [at 18.6 µM]. For the same compound, the fluorescence, % of Rose Bengal in assay [5] is -0.11% [at 18.6 µM]. For the same compound, the fluorescence, % of fluorescein control in assay [7] is -0.0015% [at 18.6 µM]. Moreover, the Potency in assay [9] was 7.23 µM (active).
For `CCN(C=O)CC`, the compound was classed as inactive in assay [1], in assay [2], in [3], in [4], in assay [5] and in [6]. In addition, the call in [7] and in assay [8] was inactive. Also, the Potency result in assay [9] and in assay [10] was “inactive” in each case.
On to `CNC(=O)Nc1ccc(Cl)c(Cl)c1`, for which the call in [1], in assay [2], in [3], in [4], in assay [5] and in [6] was inactive. Further, the call in assay [7] and in assay [8] was inactive. In [9], the Potency entry is “inactive”.
As for `CO[C@@]1(NC(=O)C(C(=O)O)c2ccc(O)cc2)C(=O)N2C(C(=O)O)=C(CSc3nnnn3C)CO[C@@H]21` (some centres undefined), the fluorescence, % of fluorescein in assay [1] was 0.0617% [at 18.6 µM]. Moreover, the fluorescence, % of fluorescent control in assay [2] was 0.413% [at 18.6 µM]; in assay [4] it was 0.0003% [at 18.6 µM]; in assay [6], 0.334% [at 18.6 µM]; in assay [8], 0.208% [at 18.6 µM]. Also, in assay [3], the activity change was 0.0756% [at 18.6 µM]. The fluorescence, % of Rose Bengal in assay [5] was -0.105% [at 18.6 µM]. In assay [7], the fluorescence, % of fluorescein control was 0.0104% [at 18.6 µM]. Also, in assay [9], the Potency entry was “inactive”.
Turning to `Nc1ccn([C@@H]2O[C@H](CO)[C@@H](O)[C@@H]2O)c(=O)n1`, the compound was called inactive in [1], in assay [2], in assay [3], in assay [4], in assay [5] and in [6]. The call in [7] and in assay [8] was inactive. Also, in assay [9], the Potency result was “inactive”.
Consider `Cc1ccccc1N=C(N)N=C(N)N`, for which the compound was classed as inactive in assay [1], in assay [2], in assay [3], in assay [4], in [5] and in [6]. Besides, the outcome in [7] and in assay [8] was inactive. Further, in [9], the Potency entry is “inactive”.
Regarding `CCOCC(C)O` (centres undefined), the compound was classed as inactive in assay [1], in [2], in [3], in assay [4], in assay [5] and in [6]. Besides, the call in assay [7] and in [8] was inactive. In addition, the Potency entry in assay [9] and in [10] was “inactive” in each case.
Regarding `CCCOC(=O)CC`, the compound was classed as inactive in assay [1], in assay [2], in assay [3], in assay [4], in [5] and in assay [6]. Also, the compound was classed as inactive in assay [7] and in assay [8]. For the same compound, the Potency entry in [9] and in assay [10] was “inactive” throughout.
Consider `CC1=NN(c2cccc(S(=O)(=O)O)c2)C(=O)C1`, for which the outcome in [1], in assay [2], in assay [3], in [4], in assay [5] and in assay [6] was inactive. In addition, the result in assay [7] and in [8] was inactive. Also, the Potency entry in [9] and in [10] was “inactive” in each case.
As to `CCC(C)(CN(C)C)OC(=O)c1ccccc1` (centres undefined), in assay [1], the fluorescence, % of fluorescein was -0.0159% [at 18.6 µM]. Also, the fluorescence, % of fluorescent control was -0.0658% [at 18.6 µM] in [2], -0.827% [at 18.6 µM] in [4], 0.131% [at 18.6 µM] in [6] and -0.0227% [at 18.6 µM] in assay [8]. The activity change in assay [3] was -0.158% [at 18.6 µM]. In addition, the fluorescence, % of Rose Bengal in assay [5] is -0.0837% [at 18.6 µM]. Besides, the fluorescence, % of fluorescein control in assay [7] was 0.0276% [at 18.6 µM]. The Potency result in assay [9] and in assay [10] was “inactive” in each case.
Consider `COC(=O)Nc1ccc(Cl)c(Cl)c1`, for which the compound was called inactive in [1], in assay [2], in assay [3], in assay [4], in assay [5] and in assay [6]. The compound was called inactive in assay [7] and in assay [8]. Moreover, the Potency entry in assay [9] is “inactive”.
In the case of `O=S(=O)(O)c1cccc2ccccc12`, the compound was called inactive in [1], in assay [2], in [3], in [4], in assay [5] and in [6]. The call in assay [7] and in [8] was inactive. For the same compound, the Potency entry in assay [9] is “inactive”.
`CC(C)NNC(=O)c1ccncc1`: the compound was called inactive in assay [1], in assay [2], in assay [3], in assay [4], in assay [5] and in assay [6]. The call in assay [7] and in [8] was inactive. Moreover, the Potency result in [9] and in [10] was “inactive” each time.
Regarding `CCCCCCC#CC(=O)OC`, the compound was classed as inactive in assay [1], in [2], in assay [3], in assay [4], in assay [5] and in assay [6]. Moreover, the call in assay [7] and in assay [8] was inactive. In addition, in assay [9], the Potency result is “inactive”.

For the origin of these results see PubChem BioAssay (Tox21).
